The record followed here is PubChem BioAssay (NCI).

The structures appear in SMILES notation. About 79,000 compounds went through this panel and 15% of them were active in at least one assay; those are over-represented in the sample as a whole. Unmarked numbers belong to inactive results. Calls of active or inactive are those of the source. No stated cut-off is given here; in the data, active means growth inhibition above about 70%; inactive means the rest.

The nature of one experiment: NCI Yeast Anticancer Drug Screen. Data for the sgs1 strain (AID 173).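 Further: 0% = growth of vehicle-only control cultures.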 Particulars: S. cerevisiae sgs1 mutant, at 33.0 µM, stronger effect = higher value. The method, boiled down:
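A genetically defined yeast mutant is incubated with the test compound, and its growth is compared to that of the same strain given vehicle.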
Take `CCCc1cc(C(=O)OCC)cc(CCC)c1O`: the growth inhibition was 18%.
Take `CC(C)[N+]([O-])(CCCNc1c2ccccc2nc2cccc([N+](=O)[O-])c12)C(C)C`: the growth inhibition was 96% (active).
With `COc1cc2c3c(cccc3c1)C(=O)N(CCN(C)C)C2=O`, the growth inhibition is -15%.
As to `NC(=O)NN=C(CS)CS`, the growth inhibition is 49%.
For the molecule `Cc1ccc(NC(=O)/C(Cl)=C(\Cl)C(=O)O)cc1C`, the growth inhibition was 99% (active).
Turning to `CCN(CC)CC[n+]1ccc2c(C)c3[nH]c4ccc(O)cc4c3c(C)c2c1`, the growth inhibition was 9%.
On to `CC(CC(C)(C)[N+](C)(C)C)[N+](C)(C)C` (stereo not drawn), for which the growth inhibition was 4%.
In the case of `COc1ccc(OC)c2cc3ccccc3cc12`, the growth inhibition was -1%.
As to `Nc1ncncc1C(C1=C(O)COC1=O)C1=C(O)COC1=O`, the growth inhibition is 2%.
As for `CSC1=NNC(SC)=NN1`, the growth inhibition was 75% (active).
Regarding `Cc1c(Cl)ccc2c1S(=O)(=O)c1cccc(Cl)c1-2`, the growth inhibition is -13%.
With `[O-][n+]1c2ccc(O)cc2nc2ccc(Cl)cc21`, the growth inhibition is 46%.
Consider `COc1ccc2ccc3ccccc3c2c1C=O`, for which the growth inhibition is 10%.
For the molecule `Nc1ccc2c(c1)C(=O)c1cccc(N)c1C2=O`, the growth inhibition was 79% (active).
With `O=C(c1ccc(Cl)cc1Cl)C(Cl)Cl`, the growth inhibition is 80% (active).
As to `COc1cc(C(=O)/C=C/c2ccccc2O)ccc1O`, the growth inhibition was 99% (active).
Turning to `O=Cc1cccc2ccc3ccccc3c12`, the growth inhibition was 57%.
Regarding `O=C(Nc1ccc(Cl)cc1)OCC#CCCl`, the growth inhibition was 98% (active).
On to `Cn1ccnc1Oc1ccc(Cl)cc1`, for which the growth inhibition is 83% (active).
Take `c1ccc2c(c1)C(=NCCCN1CCCCCC1)c1cccn1-2`: the growth inhibition is 4%.
With `C/C(=N\O)C1CC2C=C(C#N)C1N(Cc1ccccc1)C2` (stereo not drawn), the growth inhibition was 9%.
On to `O=[N+]([O-])C(=C(Sc1ccccc1)Sc1ccccc1)C(Cl)=C(Cl)Cl`, for which the growth inhibition was 76% (active).
`CCCCCCCCCC/C=C\C(=O)O`: the growth inhibition is 19%.
Still for that read-out and setting: next, `COc1ccc(N=C2C(=O)Nc3ccc(Br)cc32)cc1`: -16%; `COc1ccccc1C(=O)OCC1CCCN2CCCCC12` (stereo not drawn): 63%; `CC(C)(Br)C(=O)/C=C/c1ccc(Cl)c(Cl)c1`: 7%.
As for `Nc1ccccc1CC(O)C(=O)O` (stereo not drawn), the growth inhibition was 83% (active).
Turning to `CC(=O)N/N=C/C(C)(C)C(C)(C)/C=N/NC(C)=O`, the growth inhibition was 67%.
As for `CN(C)c1nc2sc3c(c2c(=O)o1)CCCC3`, the growth inhibition is 19%.
`CC(C)OC(=O)Oc1ccccc1OC(=O)OC(C)C`: the growth inhibition is 1%.
With `Cc1ccc(N)c(S)c1`, the growth inhibition was 98% (active).
As for `O=C(O)c1ccccc1NC(=S)c1ccccc1`, the growth inhibition is -4%.
`COC(=O)c1ccc(NCC2=CC(=O)C=CC2=O)cc1O`: the growth inhibition was 97% (active).
On the same count and under the same terms, as for `NC(N)=N/N=C\c1c2ccccc2cc2ccccc12`, the figure is -1%; as for `COC(=O)CSSCc1ccc([N+](=O)[O-])cc1`, 87% (active); as for `CCS(=O)(=O)c1ccc(/C=C/C=N/NC(=S)NCC(C)C)cc1`, 1%.
Same read-out and setting: as for `N#CC(C(=O)Nc1ccccc1)C1=C(Cl)C(=O)c2ccccc2C1=O` (stereo not drawn), the figure is 97% (active); as for `C[C@H](CCC(=O)NN)[C@H]1CC[C@H]2[C@@H]3CC[C@@H]4C[C@H](O)CC[C@]4(C)[C@H]3CC[C@]12C`, 4%.
With `CC[n+]1ccc2c(C)c3[nH]c4ccc(O)cc4c3c(C)c2c1`, the growth inhibition is 0%.

Still in this experiment, the particulars now being: S. cerevisiae sgs1 mutant, at 100.0 µM, stronger effect = higher value.
For `CCCc1cc(C(=O)OCC)cc(CCC)c1O`, the growth inhibition was 95% (active).
For `CC(C)[N+]([O-])(CCCNc1c2ccccc2nc2cccc([N+](=O)[O-])c12)C(C)C`, the growth inhibition was 97% (active).
As for `COc1cc2c3c(cccc3c1)C(=O)N(CCN(C)C)C2=O`, the growth inhibition is -11%.
Same read-out and setting: next, `NC(=O)NN=C(CS)CS`: 89% (active); `Cc1ccc(NC(=O)/C(Cl)=C(\Cl)C(=O)O)cc1C`: 99% (active); `CCN(CC)CC[n+]1ccc2c(C)c3[nH]c4ccc(O)cc4c3c(C)c2c1`: 31%.
Turning to `CC(CC(C)(C)[N+](C)(C)C)[N+](C)(C)C` (stereo not drawn), the growth inhibition was -1%.
On to `COc1ccc(OC)c2cc3ccccc3cc12`, for which the growth inhibition was 7%.
Same read-out and setting: as for `Nc1ncncc1C(C1=C(O)COC1=O)C1=C(O)COC1=O`, the figure is -1%; as for `CSC1=NNC(SC)=NN1`, 98% (active).
For the molecule `Cc1c(Cl)ccc2c1S(=O)(=O)c1cccc(Cl)c1-2`, the growth inhibition is -24%.
Take `[O-][n+]1c2ccc(O)cc2nc2ccc(Cl)cc21`: the growth inhibition is 59%.
Regarding `COc1ccc2ccc3ccccc3c2c1C=O`, the growth inhibition was 50%.
Same read-out and setting: as for `Nc1ccc2c(c1)C(=O)c1cccc(N)c1C2=O`, the figure is 85% (active); as for `O=C(c1ccc(Cl)cc1Cl)C(Cl)Cl`, 98% (active); as for `COc1cc(C(=O)/C=C/c2ccccc2O)ccc1O`, 99% (active).
Regarding `O=Cc1cccc2ccc3ccccc3c12`, the growth inhibition is 99% (active).
Consider `O=C(Nc1ccc(Cl)cc1)OCC#CCCl`, for which the growth inhibition is 98% (active).
Turning to `Cn1ccnc1Oc1ccc(Cl)cc1`, the growth inhibition is 98% (active).
On the same count and under the same terms, next, `c1ccc2c(c1)C(=NCCCN1CCCCCC1)c1cccn1-2`: 96% (active).
On the same count and under the same terms, as for `C/C(=N\O)C1CC2C=C(C#N)C1N(Cc1ccccc1)C2` (stereo not drawn), the figure is 17%; as for `O=[N+]([O-])C(=C(Sc1ccccc1)Sc1ccccc1)C(Cl)=C(Cl)Cl`, 78% (active); as for `CCCCCCCCCC/C=C\C(=O)O`, 98% (active).
Regarding `COc1ccc(N=C2C(=O)Nc3ccc(Br)cc32)cc1`, the growth inhibition was -11%.
As to `COc1ccccc1C(=O)OCC1CCCN2CCCCC12` (stereo not drawn), the growth inhibition is 98% (active).
`CC(C)(Br)C(=O)/C=C/c1ccc(Cl)c(Cl)c1`: the growth inhibition is 17%.
Turning to `Nc1ccccc1CC(O)C(=O)O` (stereo not drawn), the growth inhibition was 95% (active).
Regarding `CC(=O)N/N=C/C(C)(C)C(C)(C)/C=N/NC(C)=O`, the growth inhibition was 98% (active).
On to `CN(C)c1nc2sc3c(c2c(=O)o1)CCCC3`, for which the growth inhibition is 36%.
As to `CC(C)OC(=O)Oc1ccccc1OC(=O)OC(C)C`, the growth inhibition is 2%.
On to `Cc1ccc(N)c(S)c1`, for which the growth inhibition is 98% (active).
Turning to `O=C(O)c1ccccc1NC(=S)c1ccccc1`, the growth inhibition was 53%.
With `COC(=O)c1ccc(NCC2=CC(=O)C=CC2=O)cc1O`, the growth inhibition is 91% (active).
Consider `NC(N)=N/N=C\c1c2ccccc2cc2ccccc12`, for which the growth inhibition is 93% (active).
For the molecule `COC(=O)CSSCc1ccc([N+](=O)[O-])cc1`, the growth inhibition was 99% (active).
Turning to `CCS(=O)(=O)c1ccc(/C=C/C=N/NC(=S)NCC(C)C)cc1`, the growth inhibition is 48%.
For the molecule `N#CC(C(=O)Nc1ccccc1)C1=C(Cl)C(=O)c2ccccc2C1=O` (stereo not drawn), the growth inhibition is 96% (active).
`C[C@H](CCC(=O)NN)[C@H]1CC[C@H]2[C@@H]3CC[C@@H]4C[C@H](O)CC[C@]4(C)[C@H]3CC[C@]12C`: the growth inhibition is 6%.
As to `CC[n+]1ccc2c(C)c3[nH]c4ccc(O)cc4c3c(C)c2c1`, the growth inhibition was 46%.
